The record followed here is the supplement of paper PMC6522484.

± gives the standard deviation of the averaged measurements.

The subject of assay [1] is DLD1. Description: cell viability (CellTiter-Glo) relative to plate median (fraction of plate median); higher = more viable cells. The conditions noted are these: 5 µM; treatment time 24 h; reporter: 7TFP. An outline of the steps: (§1)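 Library compounds were added at a final concentration of 5 µM for 24 h to colorectal cancer cells stably transduced with a lentiviral TCF/Wnt firefly luciferase reporter. Reported values are firefly luciferase or CellTiterGlo luminescence, normalised per well to the plate median. Each value averages two independent replicates.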

Assay [2] deals with HCT116. Described as above. The note with it: 5 µM; treatment time 24 h; reporter: TCF4/Wnt. An outline of the steps:
as §1

Assay [3] concerns SW480. Described as above. The note with it: 5 µM; treatment time 24 h; reporter: 7TFP. An outline of the steps: as §1
In assay [4] the test system is DLD1. Description: TCF/Wnt firefly luciferase reporter signal relative to plate median (fraction of plate median); higher = higher Wnt reporter signal. The note with it: 5 µM; treatment time 24 h; reporter: 7TFP. An outline of the steps: as §1
A general note: Reporter assays use an easily measured gene product as a stand-in for the process of interest.

Assay [5] relates to SW480. The assay is described as above. The conditions noted are these: 5 µM; treatment time 24 h; reporter: 7TFP. An outline of the steps: as §1

Regarding `CC(=O)OCC(=O)[C@@]1(O)CC[C@H]2[C@@H]3CCC4=CC(=O)CC[C@]4(C)[C@H]3[C@@H](O)C[C@@]21C`, the cell viability in assay [1] turned out to be 1.04 ± 0.077; in assay [2], 1.08 ± 0.057; in assay [3], 1.04 ± 0.05. For the same molecule, the figures for the “TCF/Wnt firefly luciferase reporter signal” value in assay [4] and in assay [5] were 1.05 and 1.07 ± 0.064, respectively.
For `CN1CCC(=C2c3ccccc3CC(=O)c3sccc32)CC1` the same measures were 0.988 ± 0.046, 1.04 ± 0.083, 0.988 ± 0.017, 0.956 ± 0.021 and 0.934 ± 0.042.
With `CCC(=O)O[C@@H]1[C@@H](OC2C(C)/C=C/C(=O)OC(C)C(CO[C@@H]3O[C@H](C)[C@@H](OC(=O)CC)[C@@H](OC)[C@H]3OC)C3OC3/C=C/C(=O)C(C)(O)CC2C)O[C@@H](C)C[C@H]1OC` (stereo not given in full) [Chalcomycin B], the cell viability in assay [1] is 1.04 ± 0.014; in assay [2], 1.06 ± 0.064; in assay [3], 1.11 ± 0.071. In addition, the “TCF/Wnt firefly luciferase reporter signal” value in assay [4] is 1.14 ± 0.12; in assay [5], 0.972 ± 0.2.
With `c1ccc(CC2=NCCN2)cc1`, the results for the cell viability in assay [1], in assay [2] and in assay [3] were 0.994 ± 0.066, 1.04 ± 0.075 and 0.9775 ± 0.00071, respectively. Further, the “TCF/Wnt firefly luciferase reporter signal” value in assay [4] is 0.952 ± 0.082; in assay [5], 1.01 ± 0.12.
The matching figures for `O=C([O-])c1ccccc1O.[Na+]`: 1.06 ± 0.035, 1.02 ± 0.077, 1.07 ± 0.028, 1.04 ± 0.09 and 1.02 ± 0.014.
As for `CC(=O)O[C@H]1CC[C@]2(C)[C@H]3CC[C@@]4(C)[C@H](c5ccoc5)OC(=O)[C@H]5O[C@]54[C@]3(C)[C@H](OC(C)=O)C[C@H]2C1(C)C` [3beta-ACETOXYDEOXODIHYDROGEDUNIN], the results for the cell viability in assay [1], in assay [2] and in assay [3] were 1.03 ± 0.054, 1.01 ± 0.077 and 0.949 ± 0.1, respectively. Also, the figures for the “TCF/Wnt firefly luciferase reporter signal” value in assay [4] and in assay [5] were 1.02 ± 0.061 and 1.04 ± 0.028, respectively.
`C#CC1(O)CC[C@H]2[C@@H]3CCC4=CC(=O)CC[C@@H]4[C@H]3CC[C@@]21CC` (mixture of isomers): the cell viability is 0.925 ± 0.0014 in assay [1], 0.875 ± 0.018 in assay [2] and 0.957 ± 0.026 in assay [3]. The “TCF/Wnt firefly luciferase reporter signal” value in assay [4] is 1.14 ± 0.028; in assay [5] it was 1.14 ± 0.035.
Take `CC(=O)Oc1cc(-c2coc3cc(OC(C)=O)c(OC(C)=O)c(OC(C)=O)c3c2=O)cc(OC(C)=O)c1OC(C)=O`: the figures for the cell viability in assay [1], in assay [2] and in assay [3] were 1 ± 0.015, 1.09 ± 0.2 and 0.998 ± 0.018, respectively. Besides, the “TCF/Wnt firefly luciferase reporter signal” value was determined as 1.09 ± 0.17 in assay [4] and 0.95 ± 0.1 in assay [5].
In the case of `CCOC(=O)[C@H](CCc1ccccc1)N[C@@H](C)C(=O)N1[C@H](C(=O)O)C[C@H]2CCCC[C@@H]21`, the cell viability in assay [1] worked out at 0.923 ± 0.14; in assay [2], 1.02 ± 0.068; in assay [3], 0.98 ± 0.026. In addition, the “TCF/Wnt firefly luciferase reporter signal” value turned out to be 0.912 ± 0.052 in assay [4] and 0.974 ± 0.093 in assay [5].
For `CO/C=C/C(=O)c1cc2cnc3c(=N)cc(NC(C)=O)c([nH]1)c23` [Lymphostin] the same measures were 1.08 ± 0.042, 0.71 ± 0.12, 1.14 ± 0.092, 0.891 ± 0.011 and 0.947 ± 0.028.
For `CS(=O)(=O)OCCCCOS(C)(=O)=O`, the cell viability amounted to 1.12 ± 0.2 in assay [1], 1.06 ± 0.028 in assay [2] and 1.06 ± 0.05 in assay [3]. Further, the “TCF/Wnt firefly luciferase reporter signal” value in assay [4] came to 0.9365 ± 0.005; in assay [5], 0.984 ± 0.037.
The matching figures for `O=C(O)CCCN1C(=O)c2cccc3cccc(c23)C1=O`: 0.994 ± 0.08, 1.04 ± 0.035, 0.995 ± 0.05, 0.96 ± 0.011 and 0.957 ± 0.047.
Take `NCCC(=O)c1ccccc1N`: the cell viability in assay [1] turned out to be 1.03 ± 0.052; in assay [2], 1.08 ± 0.057; in assay [3] it was 0.987 ± 0.0085. The figures for the “TCF/Wnt firefly luciferase reporter signal” value in assay [4] and in assay [5] were 0.981 ± 0.042 and 0.838 ± 0.016, respectively.
Take `O=C1NCC(=O)N2CCCC12` (stereo not given) [Cyclo(glycylprolyl)]: the cell viability in assay [1] is 0.941 ± 0.037; in assay [2] it was 0.9365 ± 0.005; in assay [3], 0.959 ± 0.016. Besides, the results for the “TCF/Wnt firefly luciferase reporter signal” value in assay [4] and in assay [5] were 1.2 ± 0.085 and 0.978 ± 0.073, respectively.
On to `Cc1cc(N)c2ccccc2[n+]1CCCCCCCCCC[n+]1c(C)cc(N)c2ccccc21`, for which the cell viability was determined as 0.995 ± 0.092 in assay [1], 0.907 ± 0.042 in assay [2] and 0.989 ± 0.087 in assay [3]. In addition, the “TCF/Wnt firefly luciferase reporter signal” value in assay [4] was 0.751 ± 0.18; in assay [5], 0.793 ± 0.11.
